Results from PubChem BioAssay AID1259422 (The Scripps Research Institute Molecular Screening Center, 2018).
The whole screen tested about 640,000 compounds, of which about 9,300 (1.5%) were called active. For the sample, actives were picked, then their nearest neighbours and some compounds at random. A number with no mark means an inactive call. Cut-off read from the data, not from the text of the source: active = inhibition above about 32%; inactive = the rest.

test: TEAD-YAP interaction inhibition, primary screen, TEAD-YAP interaction inhibitor project, luminescence, HEK-TIYL cells (AID 1259422); settings: TEAD-Gal4/YAP UAS-luciferase luminescence, at 9.12 µM, stronger effect = higher value;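 note: 0% = median of test compound wells and 100% = reference inhibitor wells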

| Compound | inhibition |
| --- | --- |
| Cc1ccc2nc(C3CCN(CC(=O)NCc4ccccc4)CC3)[nH]c2c1 | 7.44% |
| CC(=O)N1CCc2c(sc(NC(=O)CCSc3ccccc3)c2C(N)=O)C1 | 3.99% |
| C=C(Br)Cn1c(C(C)O)nc2ccccc21 (stereo not drawn) | 1.71% |
| O=C(NCC1CCC2(CCN(Cc3ccccc3)CC2)O1)c1ccc(F)c(Cl)c1 (stereo not drawn) | -14.8% |
| CS(=O)(=O)c1ccc(C(=O)OCC(=O)c2ccc3c(c2)OCCO3)cc1[N+](=O)[O-] | 2.27% |
| CCN1CCN(c2cc(Nc3cc(OC)c(OC)c(OC)c3)c3c4c(onc24)-c2ccccc2C3=O)CC1 | 5.58% |
| CCn1cc(C(=O)N2CCc3c(nc(N4CCC(C)CC4)[nH]c3=O)C2)cn1 | -0.66% |
| COc1ccc(-c2nc(CSCC(=O)NC3CCCCCC3)c(C)o2)cc1OC | 2.93% |
| CC1Nc2c(c(=O)oc3ccccc23)NC1=O (stereo not drawn) | -13.4% |
| COc1ccc(C2CCN(C(=O)C3CCCO3)CC2)cc1 (stereo not drawn) | -7.42% |
| c1ccc(-n2nnnc2SCc2nc3ccccc3s2)cc1 | -47.7% |
| Oc1c(C(c2cccnc2)N2CCOCC2)ccc2cccnc12 (stereo not drawn) | 29% |
| CC(NS(=O)(=O)c1cc(Cl)ccc1Cl)C(=O)Nc1ccc2c(c1)OCCO2 (stereo not drawn) | -9.66% |
| CC(C)n1cnc2c(NC3CC3)nc(-c3ccc(N4CCOCC4)nc3)nc21 | 1.84% |
| O=C(Nc1ccc2oc(-c3ccc(F)cc3)nc2c1)c1ccc([N+](=O)[O-])cc1 | 11.2% |
| CC1CC1c1ccc(/C=C(\C#N)C(=O)Nc2cccc([N+](=O)[O-])c2)o1 (stereo not drawn) | -64.5% |
| O=C(O)c1nnn(-c2ccccc2)c1C(=O)O | 5.21% |
| Cc1ccc(CNC(=O)C(=O)N/N=C/c2ccccc2I)cc1 | -10.4% |
| COc1ccccc1/C=N/NC(=O)c1cc(-c2ccc(C)o2)[nH]n1 | 4.17% |
| CC(C)(C)c1ccc(CSc2nc3ccc(NC(=O)c4ccccc4)cc3s2)cc1 | 2.44% |
| Cc1cc2c(N(C)C3CCCCC3)ncnc2s1 | -14.3% |
| O=C(Nc1ccc(N2CCC(NCCc3ccco3)CC2)cc1)C1CCCC1 | 56.3% (active) |
| O=C(c1cc(-c2ccncc2)nc2ccccc12)N1CCN(c2ccccc2)CC1 | 57% (active) |
| Cc1ccc(/C=C2/SC(=Nc3ccccc3Cl)NC2=O)cc1 | 37.2% (active) |

| Compound | inhibition |
| --- | --- |
| CCOC(=O)c1cnc2c(C)c(C)ccc2c1NCCCN(C)C | 81.7% (active) |
| Cc1cc(C)cc(Cn2c(NCc3ccncc3)cc(=O)n(C)c2=O)c1 | 33.7% (active) |
| CCOC(=O)c1cnc2nc(NCc3cccc(OC)c3)[nH]n2c1=O | 3.92% |
| COc1ccc(Nc2ncnc3c2cnn3-c2ccc(OC)cc2)cc1 | -19.6% |
| CC(C)n1cnc2c(NC3CCN(Cc4ccccc4)CC3)nc(-c3ccc(N4CCOCC4)nc3)nc21 | 36.3% (active) |
| Cc1nc(-c2cncc(-c3ccc(F)cc3)c2)cc(=O)[nH]1 | 5.59% |
| CCOCC(=O)NCc1ccc2c(c1)cc(C)n2C | -6.23% |
| Cc1ccccc1-n1c(SCC(=O)c2c[nH]c3ccccc23)nnc1-c1cccnc1 | 48.9% (active) |
| Clc1ccccc1-c1cnn2c(N3CCOCC3)ccnc12 | 16.7% |
| CC(=O)/C(C(=N)N1CCN(c2cccc(Cl)c2)CC1)=C(/C)O | -6.64% |
| COCCSc1nc2c(c(=O)[nH]c(=O)n2C)n1Cc1ccccc1Cl | 2.74% |
| CCOC(=O)C1=C(C)N(c2ccc(C)c(C)c2)C(=O)/C1=C\c1cccs1 | 3.05% |
| Cc1ncn(-c2ccc(Nc3ncc(-c4cnn(C)c4)c(-c4cnn(C)c4)n3)cc2)n1 | -5.05% |
| CN1CCN(C(=O)c2ccc(-c3ccc(C(=O)NCCOc4ccccc4)s3)cc2)CC1 | -10.2% |
| O=C(Nc1ccc(S(=O)(=O)Nc2nccs2)cc1)c1cc(Cl)cc(Cl)c1 | 1.26% |
| O=C(NCc1ccc2c(c1)OCO2)c1cccnc1SCc1cccc(Br)c1 | 10.6% |
| Cc1c(C(=O)N/N=C/c2cccc([N+](=O)[O-])c2)nnn1-c1nonc1N | -6.33% |
| CCN(CC)C(=O)C1CCCN(c2cc(NCc3ccccc3)ncn2)C1 (stereo not drawn) | -14.4% |
| COc1cc(C(=O)Oc2ccccc2Cl)cc(OC)c1OC | 0.19% |
| COc1cccc(/C=N/Nc2ncnc3nc[nH]c23)c1OC | 37.2% (active) |
| Oc1c(C(c2ccc(F)cc2)N2CCOCC2)sc2ncnn12 (stereo not drawn) | -3.52% |
| COc1cc(C(=O)N/N=C/c2cccs2)ccc1O | 2.59% |
| O=C(COc1ccccc1)N1CCN(c2ccccc2F)CC1 | 0.47% |
| COc1cccc(/C=C/C(=O)c2ccc3c(c2)OCCO3)c1 | -34.3% |

| Compound | inhibition |
| --- | --- |
| COc1ccc(OCCSc2nnc3nc(C)cc(C)n23)cc1 | 0.54% |
| O=C(Cc1cccc2ccccc12)N/N=C/c1cccnc1 | 3.15% |
| COC(=O)c1ccc(NC(=O)c2ccc(C)o2)cc1 | -47% |
| CCC(C)n1c(N(C)Cc2ccccc2)nc2c1c(=O)[nH]c(=O)n2C (stereo not drawn) | 49.9% (active) |
| O=C(NCC1CCCO1)c1ncoc1-c1cccc(Cl)c1 (stereo not drawn) | -34.8% |
| CN1C(=O)C(O)=C(c2ccccc2)S1(=O)=O | 5.68% |
| COc1ccc([N+](=O)[O-])cc1C1=N/C(=C/c2ccc(C(C)C)cc2)C(=O)O1 | 1.78% |
| O=C(N/N=C/c1cccc2ccccc12)C(=O)N/N=C/c1cccc2ccccc12 | 0.24% |
| Nc1nc2nonc2nc1Nc1ccccc1 | 10.4% |
| O=[N+]([O-])/C=C/c1ccc2c(ccn2Cc2ccccc2)c1 | 33.9% (active) |
| O=C(NNS(=O)(=O)c1cccc([N+](=O)[O-])c1)C1CCCCC1 | -1.44% |
| COC(=O)c1cc2occc2n1CC(=O)N(C)c1ccccc1 | 4.95% |
| Cn1nnc2c(N3CCN(CC(=O)Nc4ccccc4F)CC3)ncnc21 | 3.56% |
| Cc1cccc(N2CCN(C(=O)c3cccc(C#N)c3)CC2C)c1 (stereo not drawn) | 41.6% (active) |
| COc1ccc(-c2nc(NCc3ccccc3)c3ncn(Cc4ccc(C(F)(F)F)cc4)c3n2)cc1 | 5.78% |
| COc1ccc(-n2nnnc2SCc2nc(N)nc(N3CCOCC3)n2)cc1 | -11.4% |
| Cc1cccc(-n2c(SCC(=O)NNC(=O)c3ccco3)nnc2-c2cccnc2)c1C | -0.49% |
| CCCCOc1ccccc1C1C(C(=O)OCCOCC)=C(C)NC2=C1C(=O)CC(C)(C)C2 (stereo not drawn) | -1.41% |
| COc1cccc(/C=N/NC(=O)CC23CC4CC(CC(C4)C2)C3)c1O | 69.8% (active) |
| Cc1ccc(CN2C(=O)CCC2CCNCc2cc3c(cc2Cl)OCO3)cc1F (stereo not drawn) | -1.93% |
| FC(F)Oc1ccc(-c2csc(=Nc3cccnc3)n2C2CC2)cc1 | 50.1% (active) |
| CCOC(=O)c1c(NC(=O)C(C)Sc2nnc(CNC(=O)c3ccc(Cl)cc3Cl)n2C)sc2c1CCCC2 (stereo not drawn) | 5.37% |
| CCOc1ccc2c(=O)c(-c3ccc4c(c3)OCCCO4)c(C)oc2c1 | -7.66% |
| CC1(C)Cc2c(c(N3CCOCC3)nc3sc4c(N5CCCCC5)nnnc4c23)CO1 | -1.34% |

| Compound | inhibition |
| --- | --- |
| Cc1cc(N2CCCCC2)nc(NCCNC(=O)C2CCCO2)n1 (stereo not drawn) | 42.3% (active) |
| NS(=O)(=O)c1ccc(CCNC(=S)Nc2ccccc2F)cc1 | 0.39% |
| CCOC(=O)C1=C(C)NC(=S)NC1c1cc(OC)ccc1Br (stereo not drawn) | -4.97% |
| COc1cc(Nc2nc(Nc3cc(OC)c(OC)c(OC)c3)c3[nH]cnc3n2)cc(OC)c1OC | 8.81% |
| CN1/C(=C/C(=S)C(C)(C)C)Sc2ccccc21 | -12.6% |
| O=c1c(Cl)c(Cl)cnn1-c1nc2ccccc2[nH]1 | 56.5% (active) |
| Cn1c(=O)c(=O)n(C)c2cc(S(=O)(=O)N3CCCc4ccccc43)ccc21 | -1.32% |
| CC1=C(C(=O)Nc2ccc(Cl)cc2)C(c2cccc(Cl)c2)NC(=O)N1 (stereo not drawn) | 6.92% |
| O=C(O)c1cc(-c2ccc(-c3ccccc3)cc2)nc2ccccc12 | 84.8% (active) |
| Clc1ccc(Cn2ncc3c(NCc4cccnc4)ncnc32)cc1 | 19.8% |
| CCOC(=O)N/N=C/c1ccc(OS(=O)(=O)c2ccc(C)cc2)c(OC)c1 | 3.61% |
| O=C(CN1C(=O)c2ccccc2S1(=O)=O)N1CCc2ccccc21 | 73.9% (active) |
| C=CCNC(=O)C1CCCN1S(=O)(=O)c1ccc(Cl)cc1 (stereo not drawn) | 57.2% (active) |
| Cc1ccc2oc(C(=O)Nc3ccccc3F)cc(=O)c2c1 | 4.72% |
| C=CCn1c(=S)[nH]c2sc3c(c2c1=O)CCCCC3 | 8.8% |
| O=[N+]([O-])c1cccc(S(=O)(=O)NNc2ccccc2)c1 | 2.84% |
| COCCNC(=O)c1ccc(Sc2ccc(OC)cc2)c([N+](=O)[O-])c1 | -17% |
| Cc1cc(NCCCn2ccnc2)n2nc(C)c(-c3cccs3)c2n1 | -74.5% |
| COc1ccccc1N1CCN(CC(O)COc2ccc(C#N)cc2)CC1 (stereo not drawn) | 0.33% |
| O=C(CSCC(=O)N1CCCC1)Nc1nc(-c2ccc(Cl)s2)cs1 | -0.25% |
| CC1=C(C(=O)OC(C)C)C(c2cccs2)C2=C(CC(c3ccco3)CC2=O)N1 (stereo not drawn) | 60.2% (active) |
